The source of these data is PubChem BioAssay (NCATS).

SMILES strings stand for the structures. “And” between values parts separate entries of the source, which are not always exact repeats. Identical values can stand only once. Inconclusive results are not listed. Values without a mark were called inactive. The source made the active and inactive calls. Unless noted, calls come from the whole dose curve; as a rule, active = well fitted curve in the direction sought with a large enough effect; inconclusive = small, poorly fitted or top-dose-only effect, or another doubt; inactive = no such curve, though single readings can be large; an effect the other way counts as inactive or inconclusive.

Assay [1] concerns the target Voltage-gated inwardly rectifying potassium channel KCNH2 (Homo sapiens) (UniProt Q12809). Kind of assay: qHTS Assay for Small Molecule Inhibitors of the Human hERG Channel Activity (AID 588834).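 Note: lower thallium flux fluorescence means stronger hERG block; nearly all actives have a fitted effect of over 50% in size.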 Note: potency is the fitted concentration of half-maximal effect. The method, boiled down: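 Concentration-response qHTS measuring drop in thallium-sensitive dye signal. U2OS cells carrying BacMam hERG; compound exposure ~10 min, then stimulation buffer and 2 min read at 1 sec intervals.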
On the technique in general: Quantitative high-throughput screening tests each substance at several concentrations.

In assay [2] the target is Luciferin 4-monooxygenase (Photinus pyralis) (UniProt P08659). Nature of the assay: Biochemical firefly luciferase enzyme assay for NPC (AID 624030). Note: nearly all actives have a fitted effect of over 70% in size. Note: potency is the fitted concentration of half-maximal effect. The method, boiled down:
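Purified P. pyralis luciferase at 10 nM in 50 mM Tris Acetate (final), luminescence read within 5 minutes of enzyme addition to compounds. Activity normalised to PTC124 versus DMSO; concentration-response curves classed by r2, magnitude and activity.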

Assay [3] can be described thus: S16 Schwann cell viability assay (CellTiter-Glo assay) (AID 624031).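 Note: native untransfected S16 rat Schwann cells; plate controls were DMSO-treated cells for no effect and cell-free wells for full effect; nearly all actives have a fitted effect of over 70% in size.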 The essentials: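 Counter-screen for cytotoxicity: parental S16 rat Schwann cells lacking the PMP22 reporters, treated 24 h with compound, viability from cellular ATP by CellTiter-Glo luminescence, normalized to DMSO (0%) and no-cell wells.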
A short description of assay [4]: S16 Schwann cell PMP22 intronic element firefly luciferase assay (AID 624032). Note: nearly all actives have a fitted effect of over 30% in size. Note: potency is the fitted concentration of half-maximal effect. The method, boiled down: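 Rat S16 Schwann cells stably carrying firefly luciferase driven by a PMP22 intronic element, in 10% FBS, treated 24 h at 37 C. ONE-Glo luminescence normalized to PTC124 control and DMSO (0%); curves classed by r2, magnitude and activity.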
Assay [5] can be described thus: S16 Schwann cell PMP22 intronic element beta-lactamase assay (AID 624044; calls by dose curve;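 note: 0% = DMSO and -100% = potassium clavulanate positive control; nearly all actives have a fitted effect of over 15% in size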). The conditions noted are these: S16 rat Schwann cells, PMP22 element beta-lactamase FRET, 24 h; ratio activity, negative = inhibition: at 38.3 µM (top of the series) unless noted. The method, boiled down:
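Rat S16 Schwann cells with beta-Lac driven by a PMP22 intronic element, compound-treated 24 h at 37 °C. LiveBLAzer FRET B/G read: 460 nm normalized to potassium clavulanate vs DMSO; 535 nm FRET as viability; concentration-effect curves classified.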

Sequence of Luciferin 4-monooxygenase (Photinus pyralis) (P08659 whole entry, looked up): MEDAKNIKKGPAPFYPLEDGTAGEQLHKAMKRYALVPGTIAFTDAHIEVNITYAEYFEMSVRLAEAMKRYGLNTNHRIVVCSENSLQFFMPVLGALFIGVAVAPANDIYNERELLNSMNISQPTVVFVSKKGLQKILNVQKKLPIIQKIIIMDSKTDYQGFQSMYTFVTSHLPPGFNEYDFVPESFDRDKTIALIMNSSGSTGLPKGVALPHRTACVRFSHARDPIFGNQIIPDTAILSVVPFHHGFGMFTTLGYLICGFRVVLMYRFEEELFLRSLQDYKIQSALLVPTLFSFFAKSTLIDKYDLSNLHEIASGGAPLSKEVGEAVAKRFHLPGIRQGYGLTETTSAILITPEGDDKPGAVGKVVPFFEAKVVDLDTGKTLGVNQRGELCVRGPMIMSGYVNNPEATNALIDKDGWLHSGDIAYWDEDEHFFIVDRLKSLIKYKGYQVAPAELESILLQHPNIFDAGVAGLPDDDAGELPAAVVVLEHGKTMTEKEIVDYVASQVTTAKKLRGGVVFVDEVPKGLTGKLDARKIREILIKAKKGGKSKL
Sequence of Voltage-gated inwardly rectifying potassium channel KCNH2 (Homo sapiens) (Q12809 whole entry, looked up): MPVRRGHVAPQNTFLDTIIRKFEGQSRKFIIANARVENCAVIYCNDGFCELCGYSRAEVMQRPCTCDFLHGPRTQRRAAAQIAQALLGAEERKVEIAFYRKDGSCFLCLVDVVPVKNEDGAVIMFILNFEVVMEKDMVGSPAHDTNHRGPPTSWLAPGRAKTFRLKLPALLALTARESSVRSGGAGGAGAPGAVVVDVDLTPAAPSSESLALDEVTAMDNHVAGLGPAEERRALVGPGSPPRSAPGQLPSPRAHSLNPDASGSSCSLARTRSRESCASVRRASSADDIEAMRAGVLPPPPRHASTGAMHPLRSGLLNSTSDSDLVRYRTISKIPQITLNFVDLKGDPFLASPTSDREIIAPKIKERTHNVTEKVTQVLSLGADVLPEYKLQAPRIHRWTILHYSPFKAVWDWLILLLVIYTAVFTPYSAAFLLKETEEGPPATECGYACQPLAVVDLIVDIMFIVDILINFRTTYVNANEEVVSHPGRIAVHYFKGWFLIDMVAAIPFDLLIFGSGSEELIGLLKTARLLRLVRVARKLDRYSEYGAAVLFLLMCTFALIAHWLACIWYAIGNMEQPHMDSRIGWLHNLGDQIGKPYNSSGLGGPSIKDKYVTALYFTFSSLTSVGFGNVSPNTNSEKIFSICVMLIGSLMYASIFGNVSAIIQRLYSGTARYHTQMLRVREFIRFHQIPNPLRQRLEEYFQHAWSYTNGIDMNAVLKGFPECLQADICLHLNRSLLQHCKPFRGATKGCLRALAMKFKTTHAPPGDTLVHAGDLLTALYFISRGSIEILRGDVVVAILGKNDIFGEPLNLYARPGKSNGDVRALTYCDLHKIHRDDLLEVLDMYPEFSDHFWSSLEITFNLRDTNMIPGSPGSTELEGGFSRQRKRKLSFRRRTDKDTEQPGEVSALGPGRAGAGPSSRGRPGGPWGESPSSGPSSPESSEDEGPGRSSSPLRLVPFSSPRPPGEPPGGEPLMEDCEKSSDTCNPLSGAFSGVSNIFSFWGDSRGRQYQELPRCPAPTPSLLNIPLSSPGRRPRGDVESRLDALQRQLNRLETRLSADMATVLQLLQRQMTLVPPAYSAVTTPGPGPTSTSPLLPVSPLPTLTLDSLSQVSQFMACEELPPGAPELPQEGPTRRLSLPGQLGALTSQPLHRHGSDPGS

For `COc1ccc(C[C@H](C)NC[C@@H](O)c2ccc(O)c(NC=O)c2)cc1`, the Potency in assay [1] is 14.1 µM (active). Moreover, in assay [2], the Potency result is “inactive”.
Regarding `FCOC(C(F)(F)F)C(F)(F)F`, the Potency result in assay [1], in assay [2], in assay [3] and in assay [4] was “inactive” throughout.
Regarding `CCC(=O)c1ccc2c(c1)N(CCCN1CCN(CCO)CC1)c1ccccc1S2`, in assay [1], the Potency is 5.01 µM (active). Further, the Potency entry in assay [2] was “inactive”.
For the compound `CCCC(=O)O`, the Potency entry in assay [1], in assay [2], in assay [3] and in assay [4] was “inactive” each time.
For the compound `CCCCCCCCCc1ccc(OCCOCCO)cc1`, the Potency in assay [1] was 14.1 µM (active).
With `COc1ccc(-c2noc(CC(=O)O)c2-c2ccc(OC)cc2)cc1`, the Potency result in assay [1], in assay [2] and in assay [3] was “inactive” throughout.
With `CC(C)(C)NCC(O)CSc1nc(-c2ccc(C(N)=O)s2)cs1` (stereo unspecified), the Potency entry in assay [1] is “inactive”.
Turning to `CC(=O)NCCCS(=O)(=O)O`, the Potency entry in assay [1], in assay [2] and in assay [3] was “inactive” throughout.
Regarding `Cc1cc(-c2ccc(N=Nc3ccc4c(S(=O)(=O)O)cc(S(=O)(=O)O)c(N)c4c3O)c(C)c2)ccc1N=Nc1ccc2c(S(=O)(=O)O)cc(S(=O)(=O)O)c(N)c2c1O`, the Potency entry in assay [1] and in assay [3] was “inactive” in each case. Moreover, the Potency was 28.7 µM (active) and 14.4 µM (active) in assay [2]; 8.09 µM (active) in assay [4].
`Oc1ccc(Cl)c2c1CCC2`: the Potency entry in assay [1] and in assay [2] was “inactive” in each case.
On to `CCCc1ccc(C(=O)O)cc1`, for which the Potency entry in assay [1], in assay [2], in assay [3] and in assay [4] was “inactive” throughout.
With `CCOc1ccc(S(=O)(=O)O)c2cccnc12`, the Potency result in assay [1], in assay [2], in assay [3] and in assay [4] was “inactive” in each case.
`CC(/C=C/C=C(\C)C(=O)O[C@@H]1O[C@H](CO[C@@H]2O[C@H](CO)[C@@H](O)[C@H](O)[C@H]2O)[C@@H](O)[C@H](O)[C@H]1O)=C\C=C\C=C(C)\C=C\C=C(/C)C(=O)O[C@@H]1O[C@H](CO[C@@H]2O[C@H](CO)[C@@H](O)[C@H](O)[C@H]2O)[C@@H](O)[C@H](O)[C@H]1O`: the Potency result in assay [1], in assay [2], in assay [3] and in assay [4] was “inactive” throughout.
Take `C[C@@H](O)[C@H]1C(=O)N2C(C(=O)[O-])=C(SC3Cn4cnc[n+]4C3)[C@H](C)[C@H]12` (stereo partly specified): the Potency entry in assay [1] was “inactive”.
Regarding `CC1CC(O)CC(C)(C)C1` (stereo unspecified), the Potency entry in assay [1], in assay [2], in assay [3] and in assay [4] was “inactive” each time.
Turning to `CC12CCC(C[N+](C)(CCC[N+](C)(C)C)C1)C2(C)C` (stereo unspecified), the Potency result in assay [1], in assay [2] and in assay [3] was “inactive” throughout.
Consider `CCCCCCCCCCCCCCCCCC[N+](C)(C)CCC[Si](OC)(OC)OC`, for which the Potency result in assay [1], in assay [2] and in assay [3] was “inactive” throughout.
On to `C[Se]CC[C@H](N)C(=O)O`, for which the Potency entry in assay [1], in assay [2], in assay [3] and in assay [4] was “inactive” each time.
Take `CC1(C)S[C@@H]2[C@H](NC(=O)C3(N)CCCCC3)C(=O)N2[C@H]1C(=O)O`: the Potency entry in assay [1], in assay [2], in assay [3] and in assay [4] was “inactive” each time.
As for `Cc1ncc(C[n+]2csc(CCO)c2C)c(N)n1`, the Potency result in assay [1], in assay [2] and in assay [3] was “inactive” throughout.
On to `FC(F)(F)C(F)(F)C(F)(F)C(F)(F)C(F)(F)F`, for which the Potency result in assay [1], in assay [2], in assay [3] and in assay [4] was “inactive” throughout.
Take `COc1ccc2nc(NC(=O)Nc3ccccc3)sc2c1`: the Potency entry in assay [1], in assay [3] and in assay [4] was “inactive” in each case. Besides, the Potency in assay [2] was 721 nM (active).
For `CC(=O)[C@H]1CC[C@H]2[C@@H]3C=CC4=CC(=O)CC[C@@]4(C)[C@H]3CC[C@]12C`, the Potency entry in assay [1], in assay [2] and in assay [3] was “inactive” in each case.
For `CC(C)=CCC/C(C)=C/CC/C(C)=C/CC/C=C(\C)CC/C=C(\C)CCC=C(C)C`, the Potency entry in assay [1], in assay [2], in assay [3] and in assay [4] was “inactive” throughout.
As for `CCC(O)c1ccccc1` (stereo unspecified), the Potency entry in assay [1], in assay [2], in assay [3] and in assay [4] was “inactive” each time.
With `CNC(=O)[C@H](Cc1c[nH]c2ccccc12)NC(=O)[C@@H](CC(=O)NO)CC(C)C`, the Potency entry in assay [1], in assay [2], in assay [3] and in assay [4] was “inactive” each time.
Turning to `CC(=O)N[C@@H](C=O)[C@@H](O)[C@H](O)[C@H](O)CO`, the Potency result in assay [1] and in assay [2] was “inactive” in each case.
Turning to `O=P(O)(O)CP(=O)(O)O`, the Potency result in assay [1], in assay [2], in assay [3] and in assay [4] was “inactive” throughout.
For the compound `Cc1c(C)c2c(c(C)c1OC(=O)CCC(=O)O)CC[C@@](C)(CCC[C@H](C)CCC[C@H](C)CCCC(C)C)O2`, the Potency result in assay [1], in assay [2], in assay [3] and in assay [4] was “inactive” throughout.
Regarding `NC(=O)CC[C@@H]1NC(=O)[C@H](Cc2ccccc2)NC(=O)[C@H](Cc2ccc(O)cc2)NC(=O)[C@@H](N)CSSC[C@@H](C(=O)N2CCC[C@H]2C(=O)N[C@@H](CCCN=C(N)N)C(=O)NCC(N)=O)NC(=O)[C@H](CC(N)=O)NC1=O`, the Potency entry in assay [1], in assay [2] and in assay [3] was “inactive” throughout.
`Cc1cc(O)c2c(c1)O[C@@]1(C)CC[C@H]3C(C)(C)CCCC34CO[C@@H]2[C@H]41` (stereo partly specified): in assay [1], the Potency entry is “inactive”.
Regarding `N[C@H](CC(=O)O)C(=O)O`, the Potency result in assay [1], in assay [2], in assay [3] and in assay [4] was “inactive” throughout.
Take `c1ccc(-n2cnnn2)cc1`: the Potency result in assay [1], in assay [2], in assay [3] and in assay [4] was “inactive” in each case.
For the compound `O=C(O)COc1ccccc1/C=N/NC(=O)c1ccncc1`, the Potency result in assay [1], in assay [2], in assay [3] and in assay [4] was “inactive” in each case.
As to `CCN(CC)C(=S)S`, the Potency result in assay [1] and in assay [2] was “inactive” each time.
Regarding `F[Si-2](F)(F)(F)(F)F`, the Potency result in assay [1], in assay [2] and in assay [3] was “inactive” each time.
Consider `CC(=O)Nc1ccc(OC(=O)c2ccccc2O)cc1`, for which the Potency entry in assay [1], in assay [3] and in assay [4] was “inactive” each time. Further, the Potency in assay [2] was 25600 nM (active). Further, the ratio activity, negative = inhibition in assay [5] was 1.52%.
Regarding `Cc1cccc(C)c1NC(=O)NC1=CCCN1C`, the Potency entry in assay [1], in assay [2], in assay [3] and in assay [4] was “inactive” in each case.
With `COC(=O)CCC[N+](C)(C)C`, the Potency result in assay [1], in assay [2], in assay [3] and in assay [4] was “inactive” each time.
Take `CC(C)c1ncc([N+](=O)[O-])n1C`: the Potency result in assay [1], in assay [2], in assay [3] and in assay [4] was “inactive” throughout.
Turning to `OCCCNc1ccccc1`, the Potency entry in assay [1], in assay [2], in assay [3] and in assay [4] was “inactive” throughout. The ratio activity, negative = inhibition in assay [5] was 0.736%.
